Measured values published in PubChem BioAssay AID743446 (Broad Institute, 2014).
Results with a measured potency or affinity are listed apart. A number with no mark means an inactive call. No rule for the calls is given here.

Assay: HEK293 cell cytotoxicity, dose response, cytotoxicity control, plate reader, cherry-picked samples (AID 743446)
Settings: active compounds read low; at 26 µM unless noted

For `CC(C)(C)C(=O)Nc1ccc(NC(=O)c2ccco2)nc1`, which max activity is on record?
Its max activity is 11.3% [at 0.38 µM].

With `O=C(Nc1ccc(N2CCOCC2)c(S(=O)(=O)Nc2ccccc2Cl)c1)c1ccc(F)cc1` as the compound, how does the max activity read?
The max activity was -18.2% [at 0.1 µM].

Which max activity does the source give for `COc1ccc(/C=C/C(=O)Nc2ccccc2C(=O)O)cc1OC` here?
Its max activity is 13.2% [at 1.6 µM].

For `COc1ccc2nc(-c3ccccn3)ccc2c1`, which max activity is on record?
Its max activity is -37.6%.

Which max activity does the source give for `Cc1ccc(-c2cnn3c(N4CCOCC4)cc(C)nc23)cc1` here?
Its max activity is 35.7% [at 0.38 µM].

For `CC(C)Nc1ncnc2c1cnn2-c1ccc(Cl)cc1`, which max activity is on record?
Its max activity is 60.9%.

With `O=C(Nc1ccc(N2CCOCC2)cc1)c1cnccn1` as the compound, how does the max activity read?
The max activity was -6.24% [at 3 µM].

Which max activity does the source give for `N#C[C@@H]1[C@H](c2ccc(C#Cc3cccc(F)c3)cc2)[C@@H](CO)N1C(=O)C1CCC1` here?
Its max activity is 22.1% [at 12 µM].

Which max activity does the source give for `O=C(Nc1ccc(Cl)cc1)Nc1cccc(C(=O)O)c1` here?
The max activity was -10.1%.

With `CCN(C(=O)COC(=O)C12CC3CC(CC(O)(C3)C1)C2)c1c(N)n(Cc2ccccc2)c(=O)[nH]c1=O` as the compound, how does the max activity read?
The max activity was 34% [at 0.1 µM].

For `Cc1ccc(Nc2nc(-c3ccccc3)cs2)nc1`, which max activity is on record?
The max activity was -17.9% [at 0.05 µM].

Which max activity does the source give for `CCCc1ccc(-c2ccc(F)c(N)c2)nc1` here?
Its max activity is -20.7% [at 12 µM].

Which max activity does the source give for `Cc1ccccc1-c1ccc([C@H]2[C@@H](CO)N3CCCCN(S(=O)(=O)c4ccc(F)cc4)C[C@@H]23)cc1` here?
Its max activity is -101%.

For `Cc1ccc(-n2[nH]c(=O)c(-c3ccccn3)c2C)cc1`, which max activity is on record?
Its max activity is 41.3% [at 12 µM].

Which max activity does the source give for `Cc1csc(NC(=O)c2ccc(OCC3CCCO3)cc2)n1` (stereo not drawn) here?
Its max activity is 28.1% [at 3 µM].

For `Cc1ccc(-c2cc(C(=O)N3CCOCC3)no2)cc1`, which max activity is on record?
The max activity was -12% [at 6 µM].

For `Cn1c(=O)c2cc(NC(=O)NCc3ccccc3)ccc2n1C/C=C/c1ccccc1`, which max activity is on record?
Its max activity is 34.9% [at 1.6 µM].

With `Cc1cccc(-n2ncc3c(N4CCOCC4)ncnc32)c1` as the compound, how does the max activity read?
Its max activity is 28.5%.

For `Cc1cc(C(=O)COC(=O)c2ccccc2O)c(C)n1CC1CCCO1` (stereo not drawn), which max activity is on record?
The max activity was -7.06% [at 6 µM].

With `O=C(O)c1ccc(N/N=C/c2c[nH]c3ccccc23)cc1` as the compound, how does the max activity read?
The max activity was 10.4% [at 3 µM].

For `CC(=O)N1CCCC(c2cc(C(=O)Nc3ccccc3)no2)C1` (stereo not drawn), which max activity is on record?
The max activity was -27% [at 12 µM].

With `COc1ccc(-c2cn3cc(C)ccc3n2)cc1F` as the compound, how does the max activity read?
The max activity was 44.7% [at 12 µM].

With `CC(C)(C)c1ccc(C(=O)NCCOc2ccccc2F)cc1` as the compound, how does the max activity read?
The max activity was 23.5%.

For `C[C@H](CO)N1C[C@H](C)[C@H](CN(C)C(=O)Nc2ccccc2)OCCCC[C@H](C)Oc2ccc(NC(=O)CCC(F)(F)F)cc2C1=O`, which max activity is on record?
The max activity was -24.3% [at 0.195 µM].

For `CC(C)CCn1cnc2c(oc3nc4c(cc32)CCCC4)c1=O`, which max activity is on record?
Its max activity is -17.8%.

With `COc1ccc2sc(NC(=O)c3ccco3)nc2c1` as the compound, how does the max activity read?
The max activity was 18.6% [at 0.05 µM].

With `CC(C)(C)c1ccc(Cn2c(=O)cnc3ccccc32)cc1` as the compound, how does the max activity read?
The max activity was -26.8% [at 12 µM].

With `CCOC(=O)c1cn2nc(N3CCCC3)ccc2n1` as the compound, how does the max activity read?
The max activity was -7.31% [at 6 µM].

Which max activity does the source give for `COc1ccc(-c2cc(C)nc3c(-c4ccccc4)cnn23)cc1` here?
Its max activity is -10.2%.

Which max activity does the source give for `COc1ccc(OCC(=O)Nc2nccs2)cc1` here?
Its max activity is 15.2% [at 1.6 µM].

With `COc1ccc(NC(=O)N(C)C[C@@H]2OCCCC[C@H](C)Oc3ccc(NC(=O)C4CCCCC4)cc3C(=O)N([C@H](C)CO)C[C@@H]2C)cc1` as the compound, how does the max activity read?
The max activity was 11.8%.

With `O=C(Nc1cc(S(=O)(=O)Nc2ccccc2Cl)ccc1O)c1ccc(F)cc1F` as the compound, how does the max activity read?
Its max activity is -13.9% [at 0.8 µM].

Which max activity does the source give for `Cc1ccc2nc(-c3ccc(NC(=O)C4CCCO4)cc3)[nH]c2c1` (stereo not drawn) here?
Its max activity is 41.8%.

For `CCCCN(Cc1ccccc1)S(=O)(=O)c1cc2c(cc1Br)CC(C)N2C(C)=O` (stereo not drawn), which max activity is on record?
The max activity was 18.2% [at 0.38 µM].

With `Cc1ccc2nc(NC(=O)CCCC(=O)O)sc2c1` as the compound, how does the max activity read?
The max activity was 12.5%.

Which max activity does the source give for `C[C@H](CO)N1C[C@H](C)[C@H](CN(C)Cc2ccncc2)Oc2ncc(C#CCC3CCCCC3)cc2C1=O` here?
The max activity was 18.1% [at 3 µM].

For `Cc1ccccc1C(=O)Nc1nnc(-c2ccco2)s1`, which max activity is on record?
The max activity was -13.7% [at 12 µM].

For `C[C@@H]1CN([C@H](C)CO)C(=O)CCCn2nncc2CO[C@H]1CN(C)C(=O)Nc1cccc2ccccc12`, which max activity is on record?
The max activity was 15.4%.
